{"source": "PubChem BioAssay (EPA / NIEHS)", "note": "Activity calls are given as the source filed them. The calls were made as follows: active = hit-call score of the fitted dose curve at least 0.9, where 1 is the maximum; inactive = score below 0.9.", "data": [{"read-out": "sulfotransferase 2A1 (SULT2A1), SULT2A1 (gene 6822)", "experiment": "LTEA_HepaRG_SULT2A1: Life Technologies and Expression Analysis (LTEA) Assay for sulfotransferase 2A1 (SULT2A1) using HepaRG (AID 2283531)", "conditions": "mRNA level, 48 h; actives raise or lower the signal", "experimental": "LTEA_HepaRG is a cell based, multiplexed-readout assay that uses HepaRG, a human liver cell line, with measurements taken at 48 hours after chemical dosing on a 96-well plate.LTEA_HepaRG_SULT2A1 is one of 102 assay component(s) measured in the LTEA HepaRG cell culture assay. It is a marker of NR mediated transport.Data from the assay component LTEA_HepaRG_SULT2A1 was analyzed into 1 endpoint. This assay endpoint, LTEA_HepaRG_SULT2A1, was analyzed with bidirectional fitting relative to DMSO as the negative control and baseline of activity. Using a type of inducible reporter, measures of mRNA induction for gain or loss-of-signal activity can be used to understand regulation of transcription factor activity. To generalize the intended target to other relatable targets, this assay endpoint is annotated to the transferase intended target family, where the subfamily is sulfotransferase.\nA total of 1060 chemcials from the ToxCast library were tested in eight-point concentration-response experiments. Cell culture and cytotoxicity assays were conducted at Thermo Fisher Scientific's Custom Services facility (Madison, WI). A single lot of human HepaRG cells (Thermo Fisher Scientific, Frederick, MD) was used for the cell culture experiments. 96-well format collagen type I coated plates of human HepaRG cells were prepared using established methods. Briefly, cryopreserved HepaRG cells were thawed, plated at a density of approximately 100,000 cells/well in HepaRG Thaw, Plate, and General Purpose media (HPRG770, Thermo Fisher Scientific), and incubated for 48 hours. 0.5% DMSO was selected as vehicle control to balance the requisite need of DMSO in HepaRG cultures to maintain differentiation (for example, baseline metabolism, proportions of hepatocytes vs. cholangiocytes), while enabling further hepatic receptor pathway activation (for example, PXR and CAR) in response to chemical exposure. 48 hours after plating, the culture medium was replaced with HepaRG Serum-Free Incudtion Media. Cells were exposed to each test chemical in duplicate and maintained in CO2 incubators for another 48 hours. Chemical plates were thawed to room temperature and 200x concentrations of treatment groups were prepared. 8-point conentration-reponse curves were made with the highest exposure at 100 uM, followed by half-log dilutions, all in 0.5% DMSO. Each test plate contained variouse controls, induction positive controls (1mM phenobarbital), cytotoxicity positive controls ([…] aflatoxin B1), vehicle controls (0.5% DMSO), and total lysis controls (0.5% DMSO). Cell morphology images were taken using an Essen IncuCyte FLR automated microscope, with six 96-well plates imaged in about 24 minutes. Images were captured and exported and JPEG files. Spent culture media was transfered to black-well plates for the LDH assay, and remaining media was sorted at -80 C for later use. Cells were treated with RLT buffer and frozen until shipped for gene expression analysis. Total RNA was isolated from the cell suspension in 75 uL of Buffer RLT (Qiagen, Germantown, MD 20874) by Quintiles/Expression Analysis (Durham, NC) using a custom isolation procedure. Total RNA from each plate well was transferred to a preamplification plate. Fluidigm's 96.96 Dynamic ArrayTM (Fluidigm, Amsterdam, the Netherlands) technology was used for gene expression analyses by quantitative reverse transcription polymerase chain reaction (qRT-PCR, performed by Quintiles/Expression Analysis, Durham, NC)89. Standard TaqManTM Assays (Applied Biosystems/ThermoFisher Scientific, Foster City, CA) were used to assess the expression of 93 genes selected based on their selectivity and sensitivity to important hepatic receptors known to be modulated by environmental chemicals; importance in human hepatocyte functionality; and hepatotoxicity. […]", "values": [{"smiles": "CC(C)CCCCCCOC(=O)CCCCC(=O)OCCCCCCC(C)C", "outcome": "inactive"}, {"smiles": "CCCCC(CC)COC(=O)CCCCC(=O)OCc1ccccc1", "note": "(stereo not given)", "outcome": "inactive"}, {"smiles": "CCc1nn(C2CCCCC2)c2cc(C3(C#N)CCC(C(=O)O)CC3)ccc12", "note": "(stereo not given)", "AC50": "80.4 µM (active)"}, {"smiles": "CC(=O)CC(C)(C)O", "outcome": "inactive"}, {"smiles": "NC(=O)N(O)[C@@H]1C=C[C@H](Oc2cccc(Oc3ccc(F)cc3)c2)C1", "AC50": "76.5 µM (active)"}, {"smiles": "N#C[C@@H]1CC(F)(F)CN1C(=O)CNC1CC2CCC(C1)N2c1ncccn1", "note": "(stereo not given in full)", "outcome": "inactive"}, {"smiles": "Oc1cc2ccccc2c2ccccc12", "outcome": "inactive"}, {"smiles": "COc1ccc([N+](=O)[O-])cc1N", "outcome": "inactive"}, {"smiles": "CC(C)(C)CC(C)(C)c1ccc(O)c(-n2nc3ccccc3n2)c1", "outcome": "inactive"}, {"smiles": "CCCOc1sc(C(=O)N2CCC(c3cc(CN)ccc3F)CC2)c(C)c1Br", "outcome": "inactive"}, {"smiles": "CCc1ccc(CCOc2ccc(CC3SC(=O)NC3=O)cc2)nc1", "note": "(stereo not given)", "AC50": "81.1 µM (active)"}, {"smiles": "O=[N+]([O-])c1ccc(O)cc1", "outcome": "inactive"}, {"smiles": "CCCCC(CC)COC(=O)CCCCC(=O)OCC(CC)CCCC", "note": "(stereo not given)", "outcome": "inactive"}, {"smiles": "Nc1cccc2c(N)cccc12", "outcome": "inactive"}, {"smiles": "CCCCCCC(=O)O", "outcome": "inactive"}, {"smiles": "CCOC(=O)CC(O)(CC(=O)OCC)C(=O)OCC", "outcome": "inactive"}, {"smiles": "CCC(=C(c1ccc(O)cc1)c1ccc(OCCN(C)C)cc1)c1ccccc1", "AC50": "85.5 µM (active)"}, {"smiles": "c1ccc2cc3c(ccc4ccccc43)cc2c1", "AC50": "13.3 µM (active)"}, {"smiles": "CCCCCCCCCCCCc1ccccc1S(=O)(=O)O", "AC50": "83.4 µM (active)"}, {"smiles": "COCC(C)OCC(C)O", "note": "(stereo not given)", "outcome": "inactive"}, {"smiles": "COC(=O)CCCCC(=O)OC", "outcome": "inactive"}, {"smiles": "CN1CCN(c2ccccc2/C=C2\\SCCN(c3ccc(Cl)c(Cl)c3)C2=O)CC1", "AC50": "93.2 µM (active)"}, {"smiles": "C#C[C@]1(O)CC[C@H]2[C@@H]3CCC4=CC(=O)CC[C@@H]4[C@H]3CC[C@@]21C", "AC50": "15.9 µM (active)"}, {"smiles": "CC(C)(C)c1ccc(O)c(C(C)(C)C)c1", "outcome": "inactive"}, {"smiles": "C[C@@H]1C[C@H]2[C@@H]3CCC4=CC(=O)C=C[C@]4(C)[C@@]3(F)[C@@H](O)C[C@]2(C)[C@@]1(O)C(=O)COP(=O)(O)O", "outcome": "inactive"}, {"smiles": "CC(=O)NC1(c2cccc(F)c2)CCN(CC[C@@]2(c3ccc(Cl)c(Cl)c3)CN(c3ccccc3)C(=O)CO2)CC1", "outcome": "inactive"}, {"smiles": "CC(O)CO", "note": "(stereo not given)", "outcome": "inactive"}, {"smiles": "O=C(O)c1ccccc1C(c1ccc(O)cc1)c1ccc(O)cc1", "outcome": "inactive"}, {"smiles": "CCCCCCCC(=O)O", "outcome": "inactive"}, {"smiles": "CC[C@H](C)[C@@H](C(=O)O)n1sc2ccccc2c1=O", "outcome": "inactive"}, {"smiles": "CCCCCCCCCCCCCCCS(=O)(=O)Oc1ccccc1", "outcome": "inactive"}, {"smiles": "Cc1cc(CCN2CCN(c3nsc4ccccc34)CC2)cc2c1NC(=O)CC2(C)C", "AC50": "85.8 µM (active)"}, {"smiles": "CC(C)(C)c1cccc(C(C)(C)C)c1O", "outcome": "inactive"}, {"smiles": "CC1=C(/C=C/C(C)=C/C=C/C(C)=C/C(=O)O)C(C)(C)CCC1", "AC50": "0.812 µM (active)"}, {"smiles": "CCCOC(=O)c1ccc(O)cc1", "outcome": "inactive"}, {"smiles": "Cc1cc(C)c(O)c(C)c1", "outcome": "inactive"}, {"smiles": "CCCCCCCCC(=O)O", "outcome": "inactive"}, {"smiles": "OCCC(F)(F)C(F)(F)C(F)(F)C(F)(F)C(F)(F)C(F)(F)F", "outcome": "inactive"}, {"smiles": "OC1CCCCC1", "outcome": "inactive"}, {"smiles": "Oc1cccc(O)c1", "outcome": "inactive"}]}]}
